TGFb SMAD3 inh: qHTS for Inhibitors of TGF-b. Potency, µM (titrated, usually from 46.1 µM), hits mostly inhibitors. HepG2 CAGA-GFP TGF-b/SMAD3 reporter, GFP fluorescence, 18 h; TGF-beta stimulated, 500 pg/mL final. AID 588855, 2011. 410,000 tested, 1.2% active; also: nearly all actives have a fitted effect of over 65% in size
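TGF-beta reporter screen: HEPG2 CAGA-GFP, 1% FBS, 500 pg/mL TGF-beta final, 18 h; per-cell GFP summed per well; curves fitted and categorized by class.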
S2 tox: Viability Counterscreen for Primary qHTS for Inhibitors of ATXN expression; S2 cells (HEK-293 line with an ATXN2-luciferase reporter) viability, CellTiter-Fluor protease fluorescence, 24 h; Potency, µM (series often up to 56.7 µM), most hits filed as cytotoxic; 400,000 tested, 0.49% active; also: nearly all actives have a fitted effect of over 40% in size
HttQ103 aggreg: qHTS Multiplex Assay to Identify Dual Action Probes in a Cell Model of Huntington: Aggregate Formation (GFP). PC12 HttQ103-GFP aggregates, Acumen cytometry, 40 h. 220,000 tested, 1.1% active. AID 1688, 2009. Potency, µM (series often up to 46.1 µM), most hits filed as inhibitors; also: nearly all actives have a fitted effect of over 60% in size
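PC12 cells stably carrying ecdysone-inducible HTT exon 1 Q103–GFP were induced with tebufenozide (100 nM final) and treated with library compounds in titration. GFP aggregates in lysates were counted by laser scanning cytometry.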
ATXN2 expr inh: Primary qHTS for Inhibitors of ATXN expression. HEK-293 ATXN2-luciferase reporter, luminescence, 24 h. Potency, µM (doses to about 57 µM), hits mostly inhibitors. 360,000 tested, 0.72% active; also: nearly all actives have a fitted effect of over 55% in size
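qHTS (up to 57 uM final) was run with 24 h compound exposure of reporter cells at 37 °C. Each well was multiplexed: SteadyGlo luminescence measured ATXN2-luciferase expression after a fluorogenic Gly-Phe-AFC viability readout (25 uM final).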
HepG2 tox-1: qHTS for Inhibitors of TGF-b: Cytotox Counterscreen. HepG2 CAGA-GFP viability, ATP luminescence, 18 h. Potency, µM (series often up to 46.1 µM), usual class: cytotoxic. 410,000 tested, 0.76% active. AID 588856, 2011
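CellTiter-Glo luminescence gave cytotoxicity after 18 hours at 37 degrees C. The cells were HepG2 CAGA-GFP in 1% FBS DMEM, stimulated with 500 pg/mL TGF-beta after compound addition. %Activity was normalised to no-cell wells (complete cell-killing) and DMSO (no toxicity), and curves were fitted and classified.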
HTT ATP protect: qHTS Multiplex Assay to Identify Dual Action Probes in a Cell Model of Huntington: Cytoprotection (ATP) | Potency, µM (titrated, usually from 56.4 µM), most hits filed as activators | PC12 HTT-Q103 induced, cytoprotection, ATP luminescence, 40 h | AID 1471, 2008 | 230,000 tested, 0.14% active; also: nearly all actives have a fitted effect of over 45% in size
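PC12 cells stably carrying ecdysone-inducible Htt exon 1 (Q103)–GFP were induced with 100 nM tebufenozide (final) alongside library compounds in a dose series. Cytoprotection was scored as retained ATP by ATPlite luminescence.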
TGFb CAGA inh: qHTS for Inhibitors of TGF-b: Confirmation of Cherry Picks. shares compounds with TGFb SMAD3 inh. HepG2 CAGA-GFP TGF-b reporter, GFP fluorescence, 18 h; cells stimulated with TGF-beta, 500 pg/mL. Potency, µM (highest dose often 46.1 µM), hits mostly inhibitors. 1,600 tested, 63% active. AID 720534, 2013; also: nearly all actives have a fitted effect of over 65% in size
HepG2 tox-2: qHTS for Inhibitors of TGF-b: Cytotox Counterscreen for Cherry Picks | 1,600 tested, 27% active | shares compounds with TGFb SMAD3 inh | HepG2 CAGA-GFP viability, ATP luminescence, 18 h; cells stimulated with TGF-beta, 500 pg/mL | Potency, µM (series often up to 46.1 µM), hits mostly inhibitors; also: nearly all actives have a fitted effect of over 70% in size
CCL64 TGFb inh: qHTS for Inhibitors of TGF-b: CCL64 Cells Orthogonal Assay for Cherry Picks; shares compounds with TGFb SMAD3 inh; CCL64 CAGA-GFP reporter, TGF-b stimulated, GFP fluorescence, 18 h; Potency, µM (top dose mostly 46.1 µM), usual class: inhibitors; 1,600 tested, 41% active; also: nearly all actives have a fitted effect of over 65% in size
TGFb COP inh: qHTS for Inhibitors of TGF-b: Hit Validation in HepG2 Cells using COP promoter; shares compounds with TGFb SMAD3 inh; HepG2 COP-GFP TGF-b reporter, GFP fluorescence, 18 h; cells stimulated by added recombinant TGF-beta; Potency, µM (top dose mostly 46.1 µM), actives largely listed as inhibitors; 1,600 tested, 3% active; also: nearly all actives have a fitted effect of over 70% in size
Of the large screens only hits and unclear results are named; the others gave an inactive call (follow-up assays come after a bar, where shown). This is a sample that favours compounds with a hit; in the whole collection about 2.8% have one here. Calls follow the shape of the dose curve; as a rule, active = well fitted curve in the direction sought with a large enough effect; inconclusive = small, poorly fitted or top-dose-only effect, or another doubt; inactive = no such curve, though single readings can be large; an effect the other way counts as inactive or inconclusive.

Cc1ccc2c(c1)c1c(n2CC(O)CN2CCCCCC2)CCCC1 (stereo unspecified)	S2 tox inconclusive (no result: HttQ103 aggreg, HTT ATP protect)
O=C1CC2(CCCC2)CC(=O)N1CCNC[C@H]1COc2ccccc2O1	none (no result: TGFb SMAD3 inh, S2 tox, HttQ103 aggreg, ATXN2 expr inh, HepG2 tox-1)
CCCCC[C@H](O)/C=C/[C@H]1OC(O)C[C@H](O)[C@@H]1C/C=C\CC(=O)O (stereo partly specified)	none (no result: TGFb SMAD3 inh, S2 tox, HttQ103 aggreg, ATXN2 expr inh, HepG2 tox-1)
Cc1cccc(/C=C(\c2nc3ccccc3[nH]2)S(=O)(=O)c2ccccc2)c1	TGFb SMAD3 inh 10µM, S2 tox inconclusive, HttQ103 aggreg inconclusive, ATXN2 expr inh inconclusive, HTT ATP protect inconclusive | TGFb CAGA inh 4.61µM | HepG2 tox-2 4.61µM | CCL64 TGFb inh 5.8µM | TGFb COP inh inconclusive
Cc1ccc(CS(=O)(=O)c2ncc(Cl)c(C(=O)Nc3ccc(OC(F)F)cc3)n2)cc1	TGFb SMAD3 inh 10µM, S2 tox inconclusive, ATXN2 expr inh inconclusive, HepG2 tox-1 18µM (no result: HttQ103 aggreg, HTT ATP protect) | TGFb CAGA inh 8.2µM | HepG2 tox-2 16µM | CCL64 TGFb inh 3.3µM | TGFb COP inh inconclusive
CCCCN1CC(c2nc3ccccc3n2CCCCOc2cc(C)ccc2C)CC1=O (stereo unspecified)	TGFb SMAD3 inh inconclusive, S2 tox inconclusive, ATXN2 expr inh inconclusive (no result: HttQ103 aggreg, HTT ATP protect)
CCOc1nc(N=C(N)N)nc2c(C)cccc12	TGFb SMAD3 inh 7.9µM, S2 tox inconclusive, ATXN2 expr inh inconclusive | TGFb CAGA inh 16µM | HepG2 tox-2 inconclusive | CCL64 TGFb inh inactive | TGFb COP inh inactive
C=C1C=C(C(F)F)n2ncc(C(=O)NCc3ccc(Cl)cc3Cl)c2N1	none (no result: S2 tox, HttQ103 aggreg, ATXN2 expr inh, HTT ATP protect)
COc1ccc(C(=O)Nc2ccc3nc4c(c(Nc5ccccc5OC)c3c2)CCCC4)c(OC)c1	S2 tox inconclusive (no result: HttQ103 aggreg, HTT ATP protect)
CCOC(=O)Cc1csc(Nc2ccc(Cl)cc2)n1	none (no result: ATXN2 expr inh)
O=C(Nc1ccccc1Cc1ccccc1)c1ccccc1NS(=O)(=O)c1ccc(Cl)s1	TGFb SMAD3 inh 4.47µM, HttQ103 aggreg 2.51µM, ATXN2 expr inh inconclusive (no result: HTT ATP protect) | TGFb CAGA inh 5.8µM | HepG2 tox-2 10.3µM | CCL64 TGFb inh 9.2µM | TGFb COP inh inactive
COc1ccccc1Nc1c2c(nc3ccc(NC(=O)c4cccc(OC)c4OC)cc13)CCCC2	TGFb SMAD3 inh inconclusive (no result: S2 tox, HttQ103 aggreg, ATXN2 expr inh, HTT ATP protect)
OC(c1cc(-c2ccc(C(F)(F)F)cc2)nc(C(F)(F)F)c1)C1CCCCN1 (stereo unspecified)	TGFb SMAD3 inh 2.8µM, S2 tox 3.2µM (no result: ATXN2 expr inh) | TGFb CAGA inh 6.5µM | HepG2 tox-2 23µM | CCL64 TGFb inh 23µM | TGFb COP inh inconclusive

Bioassay records from PubChem.
